Screens from PubChem BioAssay.
An excerpt weighted towards active compounds, which were near 13% of everything screened.
GBA activity – human lysosomal glucosylceramidase modulation | purified enzyme, resorufin glucoside fluorescence (screen aimed at inhibitors), 20 min | hit rate 1.1% among 48,000 | Potency, µM; in the data active = potency below about 15 µM; inconclusive = mostly about 16 µM to 33 µM;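 note: the screen sought inhibitors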
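Wild-type enzyme at 0.2 nM final in 50mM citric acid/KH2PO4, 10mM sodium taurocholate, 0.01% tween-20, pH 5.9, with resorufin beta-D-glucopyranoside at 30 uM final. Compounds titrated, 20 min at RT, red fluorescence read; AC50 from titration.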
HADH2 inh – inhibitors of human HADH2 dehydrogenase; AID 886; Potency, µM (top dose mostly 57.1 µM), most hits filed as inhibitors; hit rate 3.4% among 73,000; recombinant HADH2, NADH fluorescence, beta-hydroxybutyryl-CoA; Q99714; note: nearly all actives have a fitted effect of over 60% in size
Target sequence (Q99714 whole entry, looked up, one chain of several): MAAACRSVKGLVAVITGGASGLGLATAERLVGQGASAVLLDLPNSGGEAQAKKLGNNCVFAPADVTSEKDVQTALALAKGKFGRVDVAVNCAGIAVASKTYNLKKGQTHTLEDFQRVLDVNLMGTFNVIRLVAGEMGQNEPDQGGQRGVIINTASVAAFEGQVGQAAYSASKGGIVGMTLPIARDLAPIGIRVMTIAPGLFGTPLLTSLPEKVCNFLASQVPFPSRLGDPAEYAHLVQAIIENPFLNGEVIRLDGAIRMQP
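NADH fluorescence (ex 360/em 450 nm) read every 30 s for 4 min; activity taken as last-minus-first time point difference. Enzyme 20 nM, NAD+ 1 mM, beta-hydroxybutyryl-CoA 90 uM, pH 9.0 Tris buffer.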
HSD17B inhib – blocks hydroxysteroid 17-beta dehydrogenase activity; Q99714; recombinant HSD17B10, NADH fluorescence kinetic; Potency, µM (titrated, usually from 57.1 µM), most hits filed as inhibitors; hit rate 7.6% among 75,000; AID 893;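 note: the protocol describes HADH2 (HSD17B10) and not the HSD17B4 of the title; nearly all actives have a fitted effect of over 70% in size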
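Activity followed as NADH fluorescence increase (ex 360, em 450 nm) every 30 seconds for 4 min, using final 90 uM beta-hydroxybutyryl CoA and 1 mM NAD+. Recombinant His-tagged enzyme, 20 nM, pH 9.0 Tris buffer, 15 min compound preincubation.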
4MU fluor – compounds fluorescent in 4-MU spectral region; compound autofluorescence, 340/450 nm, 4-MU equivalents; hits give high values; hit rate 11% among 59,000; max dye-equivalent concentration, M; AID 589; in the data active = max dye-equivalent concentration above about 10 nM; inconclusive = mostly about 1.1 nM to 9.6 nM
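Compounds in 100 mM Tris, pH 8.0, incubated 15 min at room temperature, then fluorescence read at 340 nm excitation/450 nm emission. Signal converted to 4-MU dye-equivalent concentration using an on-plate six-point 4-MU standard curve.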
A350 fluor – compounds fluorescent in Alexa 350 spectral region. Compound autofluorescence, 340/450 nm, Alexa 350 dye-equivalents; hits give high values. max dye-equivalent concentration, M. hit rate 11% among 59,000. AID 590; in the data active = max dye-equivalent concentration above about 10 nM; inconclusive = mostly about 1.1 nM to 9.6 nM
AID923 – qHTS Assay for Allosteric/Competitive Inhibitors of Caspase-1: Spectroscopic Profiling in AFC Spectral Region; compound fluorescence, AFC spectral region (405/520 nm); Potency, µM (titrated, usually from 57.5 µM), usual class: activators; hit rate 1.1% among 75,000; AID 923, 2007
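Compound autofluorescence profiled at 405 nm ex/520 nm em during kinetic caspase 1 run (50 nM enzyme, 5 uM Ac-WEHD-AFC, HEPES pH 7.5, 10 mM DTT). Titration up to 57 uM; baseline from regression intercept, normalized to AFC standard curve.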
Large screens that a line does not name were inactive. Unless noted, calls come from the whole dose curve; as a rule, active = well fitted curve in the direction sought with a large enough effect; inconclusive = small, poorly fitted or top-dose-only effect, or another doubt; inactive = no such curve, though single readings can be large; an effect the other way counts as inactive or inconclusive.

N#Cc1c(F)cccc1N1CCOCC1	HSD17B inhib 31.6µM, 4MU fluor 1.53e-08M, A350 fluor 1.58e-08M
COC(=O)Nc1ncc(CN2CCc3ccccc3C2)s1	none
O=C1c2ccc(O)c(O)c2C(=O)c2c(O)ccc(O)c21	HSD17B inhib 5.01µM (no result: GBA activity, HADH2 inh, 4MU fluor, A350 fluor)
Fc1cccc2sc(N3CCOCC3)nc12	none
O=C1c2ccccc2C(=O)c2c1ccc(O)c2O	HSD17B inhib 31.6µM (no result: GBA activity, HADH2 inh, 4MU fluor, A350 fluor)
COC(=O)c1ccc(N/C(C)=C/C(=O)c2ccc(C)o2)cc1	4MU fluor 3.26e-08M, A350 fluor 3.56e-08M
COc1ccc(CCNC(=O)CSc2nnnn2-c2ccccc2)cc1	none (no result: GBA activity, 4MU fluor, A350 fluor)
O=C1c2cccc(O)c2C(=O)c2c(O)cccc21	HSD17B inhib inconclusive (no result: GBA activity, 4MU fluor, A350 fluor)
